Measured values as given in PubChem BioAssay (Tox21).
Results filed as inconclusive are left out. Active and inactive are the calls of the source. The call rests on the fitted dose curve; in most records, active means well fitted curve in the direction sought with a large enough effect in the repeat runs; inconclusive means weak or mixed curves; inactive means no such curve, though single readings can be large; an effect the other way counts as inactive or inconclusive.

Tests used:
[1] = A CellTox Green Cytotoxicity Assay to monitor cytotoxicity in HepG2 cells - 16 hour (AID 1224876); further: nearly all actives have a fitted effect of over 45% in size
In short: (§1)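 Cells and non-lytic dye reagent are dispensed together (600 HepG2 cells/well) and incubated 5 h before DMSO compound transfer. Kinetic fluorescence is then recorded in the same wells during 40 h at 37 C.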

[2] = qHTS RealTime-Glo MT Cell Viability Assay in HepG2 cells - 32 hour (AID 1224877); further: nearly all actives have a fitted effect of over 55% in size
In short: (§2)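 Real-time, nonlytic viability: 600 HepG2 cells/well mixed with NanoLuc enzyme plus prosubstrate; 5 h settle, compound (DMSO) added by pintool; luminescence monitored over 40 h at 37 C.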

[3] = A CellTox Green Cytotoxicity Assay to monitor cytotoxicity in HepG2 cells - 24 hour (AID 1224878); further: nearly all actives have a fitted effect of over 45% in size
In short: as §1

[4] = A CellTox Green Cytotoxicity Assay to monitor cytotoxicity in HepG2 cells - 40 hour (AID 1224879); further: nearly all actives have a fitted effect of over 40% in size
In short: as §1

[5] = qHTS RealTime-Glo MT Cell Viability Assay in HEK293 cells - 0 hour (AID 1224880); further: top concentration of the series differs between compounds; nearly all actives have a fitted effect of over 45% in size
In short: (§3)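 Real-time viability in HEK293: signal arises when living cells convert a prosubstrate for NanoLuc in the medium, so luminescence tracks viable cell number. Compound (23 nL, DMSO) added 5 h post-seeding; kinetic reads at 0–40 h, 37 C.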

[6] = A CellTox Green Cytotoxicity Assay to monitor cytotoxicity in HEK293 cells - 32 hour (AID 1224881); further: nearly all actives have a fitted effect of over 40% in size
In short: (§4)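 Cells (HEK293, 600/well) and dye reagent are dispensed together. After 5 h at 37 C, 23 nL compound is pinned in. Plates stay at 37 C for 40 h with fluorescence read at 0h, 8h, 16h, 24h, 32h and 40h.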

[7] = A CellTox Green Cytotoxicity Assay to monitor cytotoxicity in HepG2 cells - 32 hour (AID 1224883); further: nearly all actives have a fitted effect of over 50% in size
In short: as §1

[8] = qHTS RealTime-Glo MT Cell Viability Assay in HepG2 cells - 16 hour (AID 1224885); further: nearly all actives have a fitted effect of over 50% in size
In short: as §2

[9] = qHTS RealTime-Glo MT Cell Viability Assay in HEK293 cells - 24 hour (AID 1224886); further: top concentration of the series differs between compounds; nearly all actives have a fitted effect of over 50% in size
In short: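 Cells + reagent dispensed (600 cells/well, HEK293) → 5 h at 37 C/5% CO2 → 23 nL compound in DMSO pinned → 40 h at 37 C → luminescence read at 0, 8, 16, 24, 32, 40 h.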

[10] = A CellTox Green Cytotoxicity Assay to monitor cytotoxicity in HEK293 cells - 16 hour (AID 1224888); further: nearly all actives have a fitted effect of over 35% in size
In short: as §4

[11] = qHTS RealTime-Glo MT Cell Viability Assay in HepG2 cells - 0 hour (AID 1224889); further: nearly all actives have a fitted effect of over 50% in size
In short: as §2

[12] = A CellTox Green Cytotoxicity Assay to monitor cytotoxicity in HepG2 cells - 8 hour (AID 1224890); further: nearly all actives have a fitted effect of over 45% in size
In short: as §1

[13] = qHTS assay to identify small molecule antagonists of the estrogen receptor alpha (ER-alpha) signaling pathway using the BG1 cell line in the presence of 0.1 nM 17-beta-estradiol - cell viability counter screen (AID 1259241); further: nearly all actives have a fitted effect of over 40% in size
In short: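 VM7Luc4E2 cells (endogenous ER-alpha, 4×ERE-luciferase), hormone-starved 5 days in charcoal-stripped FBS, were treated with compounds plus 0.1 nM 17beta-estradiol for 22 hr at 37C; viability read in same wells as CellTiter-Fluor live-cell protease fluorescence.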

[14] = qHTS RealTime-Glo MT Cell Viability Assay in HEK293 cells - 8 hour (AID 1224887)
In short: as §3

[15] = qHTS assay to identify small molecule antagonists of the androgen receptor (AR) signaling pathway using the MDA cell line in the presence of 0.5 nM R1881 - cell viability counter screen (AID 1259242); further: nearly all actives have a fitted effect of over 45% in size
In short: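 Steps: plate MDA-kb2 cells, rest 5 hr at 37C without CO2; pin in compounds in DMSO; add R1881 to 0.5 nM final; incubate 16 hr; add CellTiter-Fluor, 30 min; read fluorescence.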

[16] = target: Estrogen receptor (Homo sapiens) (UniProt P03372); test: qHTS assay to identify small molecule antagonists of the estrogen receptor alpha (ER-alpha) signaling pathway using the BG1 cell line in the presence of 0.1 nM 17-beta-estradiol (AID 1259244); further: nearly all actives have a fitted effect of over 50% in size
Chain of Estrogen receptor (Homo sapiens) (P03372 whole entry, looked up): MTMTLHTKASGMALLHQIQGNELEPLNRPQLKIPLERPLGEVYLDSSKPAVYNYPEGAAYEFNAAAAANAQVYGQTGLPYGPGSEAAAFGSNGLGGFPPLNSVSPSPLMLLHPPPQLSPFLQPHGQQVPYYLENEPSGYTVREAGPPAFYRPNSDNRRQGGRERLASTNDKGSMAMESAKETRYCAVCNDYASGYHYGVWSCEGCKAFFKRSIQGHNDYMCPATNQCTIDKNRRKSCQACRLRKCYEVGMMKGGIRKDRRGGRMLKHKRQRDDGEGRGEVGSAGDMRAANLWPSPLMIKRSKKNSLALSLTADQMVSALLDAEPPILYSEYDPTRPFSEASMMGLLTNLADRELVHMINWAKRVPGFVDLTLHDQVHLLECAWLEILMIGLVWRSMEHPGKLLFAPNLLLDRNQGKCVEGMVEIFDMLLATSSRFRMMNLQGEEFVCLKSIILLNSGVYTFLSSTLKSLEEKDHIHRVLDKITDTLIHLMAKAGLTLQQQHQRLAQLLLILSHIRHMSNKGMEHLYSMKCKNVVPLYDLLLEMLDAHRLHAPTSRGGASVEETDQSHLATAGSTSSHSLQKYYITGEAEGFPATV
In short: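 Antagonist mode: compounds in DMSO are pinned onto VM7Luc4E2 reporter cells, 0.1 nM final 17beta-estradiol is added, and after 22 h at 37C luciferase luminescence is measured with ONE-Glo.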

[17] = A CellTox Green Cytotoxicity Assay to monitor cytotoxicity in HEK293 cells - 8 hour (AID 1224884); further: nearly all actives have a fitted effect of over 35% in size
In short: as §4

Measured: Potency

CC(C)=CCC/C(C)=C/COC=O
not listed: [14] | [15] | [16] | [17]
inactive: all other assays above

C=CC/C=C/C
not listed: [17]
inactive: all other assays above

CC(=O)C(C)O (stereo not drawn)
not listed: [14] | [15] | [16]
inactive: all other assays above
